Compound activity deposited in PubChem by National Center for Advancing Translational Sciences (NCATS).
L3MBTL1 block: blocks human L3MBTL1. AlphaScreen L3MBTL1–H3K9me1 peptide binding. AID 485360. 0.66% of 230,000 active. Q9Y468. Potency, µM (highest dose often 57.1 µM), inactives show at the top dose activity, negative = inhibition, actives largely listed as inhibitors; note: % is set by controls: 0 for no effect and ±100 for the full control effect; nearly all actives have a fitted effect of over 60% in size
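L3MBTL1 50 nM + b-AHA-H3(1-15)K9me1 75 nM, 30 min RT; compound added, 30 min RT; streptavidin donor/Ni-chelate acceptor beads 10 ug/mL each final, 30 min RT dark; AlphaScreen read.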
JMJD2A Tudor inh: blocks the human JMJD2A Tudor domain; AlphaScreen JMJD2A-Tudor / H3K4me3 peptide binding; Potency, µM (doses to about 114 µM), without a hit: at the highest dose activity change, negative = inhibition, most hits filed as inhibitors; 4.4% of 390,000 active; note: % is set by controls: 0 for no effect and ±100 for the full control effect; nearly all actives have a fitted effect of over 50% in size
HP1b chromo inh: blocks HP1-beta chromodomain binding to methylated histone tails. AlphaScreen HP1-beta / biotin-H3K9me3 peptide binding. Potency, µM (highest dose often 114 µM), for inactives: top-dose activity change, negative = inhibition, hits mostly inhibitors. 0.56% of 390,000 active. AID 540317; note: nearly all actives have a fitted effect of over 70% in size
Target sequence (P83916 whole entry, looked up): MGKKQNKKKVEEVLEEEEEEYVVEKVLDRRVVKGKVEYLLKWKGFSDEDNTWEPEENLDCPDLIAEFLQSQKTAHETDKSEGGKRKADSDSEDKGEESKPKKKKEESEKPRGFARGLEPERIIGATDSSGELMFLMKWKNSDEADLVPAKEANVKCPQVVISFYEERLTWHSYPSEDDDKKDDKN
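AlphaScreen: HP1-beta (50 nM) preformed 30 min with biotin-H3(1-18)K9me3 peptide (50 nM) in PBS pH 7.4, 0.01% Tween-20. Compound added for 30 min at RT, then streptavidin donor/nickel chelate acceptor beads (10 ug/mL) for 30 min.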
G9a inh: blocks human histone lysine methyltransferase G9a; Q96KQ7; G9a H3K9 monomethylation, AlphaScreen, 2 h; Potency, µM (titrated, usually from 102 µM), for inactives: at the top dose activity, negative = inhibition, most hits filed as inhibitors; 8.8% of 350,000 active; note: % is set by controls: 0 for no effect and ±100 for the full control effect; nearly all actives have a fitted effect of over 75% in size
Target sequence (Q96KQ7 913-1193 limits assumed): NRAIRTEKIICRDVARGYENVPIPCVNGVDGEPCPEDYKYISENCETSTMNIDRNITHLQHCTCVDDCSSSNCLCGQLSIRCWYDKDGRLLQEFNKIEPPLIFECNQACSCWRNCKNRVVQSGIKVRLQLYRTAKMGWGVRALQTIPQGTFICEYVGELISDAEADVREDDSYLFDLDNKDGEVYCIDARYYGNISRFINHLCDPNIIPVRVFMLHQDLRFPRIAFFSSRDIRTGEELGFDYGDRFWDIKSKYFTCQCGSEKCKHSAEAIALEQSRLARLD
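Using a bead-based AlphaScreen, monomethylated H3K9 product from 2 h room-temperature reactions (G9a 20 nM, peptide 500 nM, SAM 20 uM) was detected with 0.5 ug/mL rabbit anti-H3K9me1 antibody.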
BAZ2B block: inhibitors of human BAZ2B bromodomain; Potency, µM (series often up to 114 µM), without a hit: top-dose activity change, negative = inhibition, hits mostly inhibitors; Q9UIF8; 4.4% of 360,000 active; AlphaScreen BAZ2B-H3K14Ac peptide displacement; note: % is set by controls: 0 for no effect and ±100 for the full control effect; nearly all actives have a fitted effect of over 60% in size
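BAZ2B (50 nM) with biotin-H3(5-23)K14Ac peptide (50 nM) in PBS pH 7.4, 0.01% Tween-20, preformed 30 min, then compound 30 min at room temperature; top concentration 110uM. AlphaScreen streptavidin donor/nickel chelate acceptor beads (10 ug/mL final), 20 min dark, signal read.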
Active calls of the source: *; ? = inconclusive; nt = not tested or not shown; ! = not confirmed by another sample; [ ] = dose if it differs, or a comment. Hits are enriched below; roughly 11% of the tested compounds scored in any of these assays. Calls come from the whole dose curve; as a rule, active = well fitted inhibition curve with a large enough effect; inconclusive = small, poorly fitted or top-dose-only effect; inactive = no such curve, though single readings can be large or run the other way. Potency is the fitted concentration of half-maximal effect.

SMILES	L3MBTL1 block	JMJD2A Tudor inh	HP1b chromo inh	G9a inh	BAZ2B block
Cc1cc(C)c2c(N)c(C(=O)N3CCc4ccccc4C3)sc2n1	1%	1%	99%	71µM*	-15%
O=C(C[n+]1ccc(C(=O)N/N=C/c2ccc(Br)cc2)cc1)c1ccccc1	nt	-15%	29%	7.9µM*	-10%
CCOC(=O)C1(Cc2ccccc2C)CCCN(Cc2cc(OC)c(O)c(OC)c2)C1 (centres undefined)	-19%	0%[57.1 µM]	28%	45µM*	-26%
COc1ccc(C(=O)NCc2nnc(SCC(=O)Nc3ccccc3)n2-c2ccccc2)cc1	nt	-11%	42%	-16%[59 µM]	0%[57.1 µM]
CCOC(=O)c1ccc([N+](=O)[O-])cc1NC(C)=O	-3%	-7%	34%	-4%	-5%
CC(C)(C)c1ccc(C(CC(=O)O)NC(=O)Cc2ccccc2)cc1 (centres undefined)	nt	0%	31%	5%	-2%
CC(O)CNCCCOc1ccc(Cl)cc1C(C)(C)C (centres undefined)	-3%	0.89µM*	?	nt	?
C#CCOCCOCCOCCNc1nc(N2CCN(C(=O)[C@H](CCC(=O)O)n3cc(C(N)CO)nn3)CC2)nc(N2CCN(C(=O)[C@H](CCC(=O)O)n3cc(C(N)CC(C)C)nn3)CC2)n1 (some centres undefined)	nt	nt	nt	?	20µM*
CCOC(=O)c1cccc(-c2ccc(C=O)o2)c1	-14%	-14%	18%	-29%[59 µM]	7%
O=C(CCc1nc2cccnc2n1Cc1cccs1)Nc1cccc(Cl)c1	nt	-25%	21%	8%[59 µM]	-16%
CCN(C(=O)CSc1nc(-c2ccccc2)cn1N)c1c(N)n(Cc2ccccc2)c(=O)[nH]c1=O	-5%	-11%	19%	?	-4%
CCCCCn1c(CCCNC(=O)c2cccc(C)c2)nc2ccccc21	nt	-25%	31%	3%[59 µM]	-23%
CCOc1[nH]n(-c2ccccc2)c(=O)c1C=Nc1ccccc1	-28%	-24%	-1%	20µM*	?
Cc1nn(CCc2n[nH]c(=S)n2-c2ccc(F)cc2)c(C)c1[N+](=O)[O-]	nt	18µM*	13%	2.2µM*	5%
CCOc1ccc(NC2c3ccccc3C(=O)N2Cc2ccco2)cc1 (centres undefined)	-41%	45µM*	?	45µM*	50µM*
CCn1c(-c2ccc([N+](=O)[O-])cc2)n[nH]c1=S	-1%	3.5µM*	22%	4µM*	-30%
CCOc1ccc(NC(=O)CN2CCN(CC(=O)Nc3ccc(OC)cc3OC)CC2)cc1	nt	-20%	72%	?	-11%
C[C@H](NC(=O)/C(C#N)=C/c1ccc(O)c(O)c1)c1ccccc1	nt	nt	nt	7.9µM*	nt
CC(C)c1ccc(NC(=O)CN2C=NS(=O)(=O)c3ccccc32)cc1	nt	-19%	25%	1%[59 µM]	3%
O=S(=O)(c1ccccc1Br)N1CCN(c2nc(-c3cccs3)nc3ccccc23)CC1	nt	-24%	37%	nt	nt
N#Cc1nc(-c2ccc(F)cc2)oc1N1CCCC1	-7%	-12%[11.4 µM]	?	?	-32%
COc1ccc(-c2ccc(CNc3ccc4[nH]c(=O)[nH]c4c3)o2)cc1Cl	nt	-12%	25%	-11%[59 µM]	-10%
CCN1CCc2nc3sc(C(=O)N4CCc5ccccc5C4)c(N)c3cc2C1	nt	79µM*	-19%	20µM*	?
Oc1ccc2ccccc2c1CN1CCCCC1	nt	-15%	9%	nt	nt
C=CCNc1ccc(N2C(=O)CCCC2=O)cc1[N+](=O)[O-]	nt	-6%	24%	8%[2.33 µM]	2%
SMILES	L3MBTL1 block	JMJD2A Tudor inh	HP1b chromo inh	G9a inh	BAZ2B block
Cn1c(SCC(=O)NC2CCCCC2)nnc1-c1ccccn1	nt	2%	24%	28%	79µM*
CCCOc1ccc(-c2nc(C#N)c(N3CCC(C(N)=O)CC3)o2)cc1	-4%	-7%	19%	nt	-1%
Cc1ccc(S(=O)(=O)n2nc(C)c(S(=O)(=O)N3CCCCC3)c2C)cc1	nt	-6%	35%	45µM*!	-31%
O=C(/C=C/c1ccco1)N(Cc1cccc(F)c1)C1CCS(=O)(=O)C1 (centres undefined)	nt	-24%	23%	40µM*	-26%
CC(C)c1ccc(/C=N/n2c(-c3ccccc3)n[nH]c2=S)cc1	-4%[2.29 µM]	?	20%	-10%[0.501 µM]	-1%
CCOc1[nH]n(-c2ccccc2)c(=O)c1C=Nc1ccc(C(=O)OC)cc1	4%	-20%	41%	?	-30%
CCN(CC)CCCn1c2c(c(SCC(=O)Nc3ccc(C)c(F)c3)nc1=O)CCC2	4%	-8%	24%	56µM*	5%
Cc1nc(Nc2ccc(Cl)cc2)cc(-c2ccccc2)n1	nt	40%	112%	44%[59 µM]	23%
CC(C)NC[C@@H](O)COc1ccc(CCOCC2CC2)cc1	nt	nt	nt	4%[21.5 µM]	nt
O=C(NCC(=O)N1CCN(S(=O)(=O)c2ccccc2)CC1)c1ccc(Br)o1	1%	-7%	19%	-4%[2.33 µM]	8%
CNc1cc([N+](=O)[O-])ccc1N/C=C/C(=O)c1cccs1	-23%	?	-7%	?	50µM*
O=C(NCCCNC(=O)c1cccnc1)c1ccc(Cl)cc1	nt	-11%	19%	25%	1%
Cc1ccc(C(=O)Nc2sc3c(c2C(=O)O)CCCC3)o1	nt	-3%	19%	?	-33%
COc1ccc(NC(=O)CN2CCCN(Cc3ccc(Cl)cc3)S2(=O)=O)cc1Cl	nt	-11%	33%	6%[59 µM]	-1%
COc1ccc(CNC(=O)C2CCN(S(=O)(=O)c3cccc(C(F)(F)F)c3)CC2)cc1	3%	3%	24%	-30%	9%
CCCn1c(S(=O)(=O)O)nc2ccccc21	nt	-15%	18%	50µM*	-15%
C/C(=N/NC(=O)c1ccc(Br)o1)c1cccc(NC(=O)c2ccc(C)o2)c1	-8%	50µM*	-10%	24%[59 µM]	-36%
CCN(CC)S(=O)(=O)c1ccc(C(=O)NCc2n[nH]c(=S)n2-c2ccccc2OC)cc1	2%	22µM*	17%	3.5µM*	-6%
Cc1ccccc1-n1nc(CO)c(C(=O)NCc2cccnc2)n1	nt	-10%	36%	7%[59 µM]	-14%
CCCCCOC(=O)c1ccc(OC(=O)c2sc3ncn(Cc4cccc(F)c4)c(=O)c3c2C)cc1	nt	6%	44%	-5%[59 µM]	12%
CC(=O)N[C@H](CC(C)C)C(=O)O	nt	nt	nt	-12%[2.33 µM]	nt
S=c1[nH]nc(C2CCCCC2)n1/N=C/C=C/c1ccccc1	-13%	79µM*	-34%	10µM*	?
COc1ccc(N2CCN(C(=O)c3cnn(-c4ccc(OC)cc4)c3C3CCN(C(=O)OC(C)(C)C)CC3)CC2)cc1	nt	-36%	15%	14µM*	-12%[57.1 µM]
CN1CCC(N(C)CC(=O)Nc2ccccc2N2CCOCC2)CC1	nt	8.9µM*	?	?	56µM*
